The target of assay [1] is Nuclear receptor coactivator 3 (Homo sapiens) (UniProt Q9Y6Q9). Nature of the assay: NCOA3 GAL4-fusion reporter inhibition – cell-based, luminescence, quadruplicate, confirmation (AID 588792;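 active = mean inhibition over 43.08%, the solvent-only control mean plus 3 SD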;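 also: 0% = DMSO treated cells and 100% = gossypol at 36 µM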). As to conditions: HEK293 GAL4-SRC3 luciferase reporter, at 3.6 µM, hits give high values.
The test system of assay [2] is transactivating tegument protein VP16 (Human herpesvirus 1), Gal4-VP16 luciferase reporter. Kind of assay: repression of VP16-driven luciferase reporter – cell-based, luminescence, high throughput, counter-screen for SRC3 inhibitor project (AID 588794; in the data active = inhibition above about 30%). As to conditions: mammalian cells, at 3.6 µM, hits give high values.
Assay [3] in a line: StAR promoter reporter inhibitors, counter-screen for LRH-1 inverse agonist project, cell-based, luminescence, high throughput (AID 651611). As to conditions: StAR promoter luciferase reporter counterscreen, at 3.6 µM, hits give high values.
Assay [4] addresses Nuclear receptor subfamily 5 group A member 2 (Homo sapiens) (UniProt O00482). Kind of assay: NR5A2 activity suppression in reporter cells – cell-based, luminescence, confirmation (AID 651613; in the data active = inhibition above about 42%;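 also: HEK293T cells co-transfected with LRH-1 and StAR promoter luciferase reporter; 0% = vehicle wells and 100% = parental cells lacking receptor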). As to conditions: cell-based LRH-1 luciferase reporter, inverse agonism; at 3.6 µM; hits give high values.
Assay [5] concerns the target Steroidogenic factor 1 (Homo sapiens) (UniProt Q13285). Nature of the assay: inverse agonism at SF1 nuclear receptor – cell-based, luminescence, high throughput, counter-screen for LRH-1 inverse agonist project (AID 651614; in the data active = inhibition above about 44%;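 also: cells cotransfected with StAR promoter reporter and SF1 expression vector; 0% = vehicle on cells with receptor and 100% = vehicle on cells lacking receptor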). To be noted: cell-based SF1 luciferase reporter, at 3.6 µM, hits give high values.
Assay [6] can be described thus: compounds suppressing VP16-driven luciferase signal – cell-based, luminescence, high throughput, counter-screen for LRH-1 inverse agonist project (AID 651615; in the data active = inhibition above about 33%). As to conditions: Gal4-VP16 luciferase reporter cells, at 3.6 µM, hits give high values.

A number with no mark means an inactive call. The source made the active and inactive calls. Rule as the data show it, unless noted: active = inhibition above about 28%; inactive = the rest.

Nuclear receptor coactivator 3 (Homo sapiens), sequence (Q9Y6Q9 whole entry, looked up, the tested form may be a part): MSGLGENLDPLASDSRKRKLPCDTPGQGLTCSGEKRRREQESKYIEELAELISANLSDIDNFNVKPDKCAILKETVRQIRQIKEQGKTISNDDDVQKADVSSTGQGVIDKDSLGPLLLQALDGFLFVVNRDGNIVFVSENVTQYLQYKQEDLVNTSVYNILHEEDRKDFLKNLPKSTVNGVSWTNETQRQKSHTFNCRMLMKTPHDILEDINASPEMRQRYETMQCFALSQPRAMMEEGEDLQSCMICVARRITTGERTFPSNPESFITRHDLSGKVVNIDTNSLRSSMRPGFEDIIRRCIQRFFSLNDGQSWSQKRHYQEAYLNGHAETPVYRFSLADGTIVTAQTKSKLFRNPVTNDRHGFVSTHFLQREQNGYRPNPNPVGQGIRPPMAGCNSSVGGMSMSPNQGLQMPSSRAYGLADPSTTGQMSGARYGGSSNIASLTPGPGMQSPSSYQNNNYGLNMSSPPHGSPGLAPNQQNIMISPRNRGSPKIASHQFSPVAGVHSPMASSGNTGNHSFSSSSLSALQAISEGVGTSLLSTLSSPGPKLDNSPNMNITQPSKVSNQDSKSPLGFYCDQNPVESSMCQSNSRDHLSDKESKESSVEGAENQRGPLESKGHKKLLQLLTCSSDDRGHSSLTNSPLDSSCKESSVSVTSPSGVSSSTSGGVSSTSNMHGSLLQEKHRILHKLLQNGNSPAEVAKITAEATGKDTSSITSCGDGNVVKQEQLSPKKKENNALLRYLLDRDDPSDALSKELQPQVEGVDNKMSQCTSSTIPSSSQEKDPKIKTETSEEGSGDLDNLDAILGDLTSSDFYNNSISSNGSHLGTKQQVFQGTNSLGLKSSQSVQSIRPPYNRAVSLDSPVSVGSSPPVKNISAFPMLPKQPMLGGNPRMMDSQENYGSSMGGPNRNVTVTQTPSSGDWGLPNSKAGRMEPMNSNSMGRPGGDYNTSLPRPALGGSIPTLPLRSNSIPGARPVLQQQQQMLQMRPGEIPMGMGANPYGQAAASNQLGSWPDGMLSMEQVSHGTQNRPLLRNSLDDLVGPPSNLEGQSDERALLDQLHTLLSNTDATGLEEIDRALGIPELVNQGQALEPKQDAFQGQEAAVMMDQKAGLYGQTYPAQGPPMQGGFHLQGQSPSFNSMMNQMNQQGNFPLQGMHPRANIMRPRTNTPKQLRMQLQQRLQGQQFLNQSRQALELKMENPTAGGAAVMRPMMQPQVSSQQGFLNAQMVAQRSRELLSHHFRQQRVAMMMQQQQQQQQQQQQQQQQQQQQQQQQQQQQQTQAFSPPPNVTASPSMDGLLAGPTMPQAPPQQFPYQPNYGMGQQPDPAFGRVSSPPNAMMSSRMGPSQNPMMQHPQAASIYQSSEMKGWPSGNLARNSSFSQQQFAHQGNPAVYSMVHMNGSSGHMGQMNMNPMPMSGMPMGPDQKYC
Nuclear receptor subfamily 5 group A member 2 (Homo sapiens), sequence (O00482 whole entry, looked up): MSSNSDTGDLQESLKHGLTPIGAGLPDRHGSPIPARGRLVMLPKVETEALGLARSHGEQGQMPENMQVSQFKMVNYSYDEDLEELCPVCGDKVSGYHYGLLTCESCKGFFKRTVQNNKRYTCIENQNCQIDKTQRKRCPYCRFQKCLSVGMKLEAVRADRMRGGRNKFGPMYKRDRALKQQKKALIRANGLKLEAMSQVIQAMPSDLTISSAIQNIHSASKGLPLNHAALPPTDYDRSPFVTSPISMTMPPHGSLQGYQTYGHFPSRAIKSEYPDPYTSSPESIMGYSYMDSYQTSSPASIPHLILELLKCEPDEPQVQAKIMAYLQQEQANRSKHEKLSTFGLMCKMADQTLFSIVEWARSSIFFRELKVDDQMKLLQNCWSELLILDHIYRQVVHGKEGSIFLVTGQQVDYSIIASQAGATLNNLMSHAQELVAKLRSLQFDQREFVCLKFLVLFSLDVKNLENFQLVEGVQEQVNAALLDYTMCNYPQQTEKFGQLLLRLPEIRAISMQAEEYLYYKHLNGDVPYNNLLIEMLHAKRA
Steroidogenic factor 1 (Homo sapiens), sequence (Q13285 whole entry, looked up, the tested form may be a part): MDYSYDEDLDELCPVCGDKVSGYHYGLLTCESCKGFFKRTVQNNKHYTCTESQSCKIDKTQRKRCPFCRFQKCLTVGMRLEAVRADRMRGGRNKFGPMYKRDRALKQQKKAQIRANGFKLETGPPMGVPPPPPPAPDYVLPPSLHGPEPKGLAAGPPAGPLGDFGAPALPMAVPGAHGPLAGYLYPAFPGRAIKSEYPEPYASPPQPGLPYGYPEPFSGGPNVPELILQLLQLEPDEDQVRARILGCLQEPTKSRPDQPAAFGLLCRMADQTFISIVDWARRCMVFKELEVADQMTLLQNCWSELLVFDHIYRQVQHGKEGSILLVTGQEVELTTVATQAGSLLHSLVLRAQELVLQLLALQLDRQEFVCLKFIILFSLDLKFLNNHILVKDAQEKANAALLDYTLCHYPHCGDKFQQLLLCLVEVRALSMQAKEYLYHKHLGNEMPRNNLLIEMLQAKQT

As for `Cc1ccc(NC2=C(N3CCCCC3)C(=O)c3ccccc3C2=O)cc1`, the inhibition is -30.8% in assay [1]; -15% in assay [2]; -37.9% in assay [3]; 12.3% in assay [4]; -5.93% in assay [5]; -11.3% in assay [6].

For `CCOC(=O)C(=CNc1ccc(NC2=NCC(C)S2)cc1)C(=O)OCC` (stereo not drawn), the inhibition in assay [1] is 60.3% (active); in assay [2], 24.9%; in assay [3], -39.4%; in assay [4], 69.1% (active); in assay [5], 70.9% (active); in assay [6], 36.8% (active).

Consider `CCC(C)(C)c1ccc(OCCCC[n+]2ccccc2)c(C(C)(C)CC)c1`, for which the inhibition in assay [1] was 26.1%; in assay [2], 37.4% (active); in assay [3] it was 16.3%; in assay [4], 64% (active); in assay [5], 55.6% (active); in assay [6], 60.8% (active).

For `Clc1ccc(C2=Nn3c(nnc3-c3n[nH]c4c3CCC4)SC2)cc1`, the inhibition in assay [1] is 28.4%; in assay [2], -31.7%; in assay [3], 61.5% (active); in assay [4] it was 46.5% (active); in assay [5] it was 66.8% (active); in assay [6] it was -54.9%.

As for `COc1ccc2c(c1OC)C(=O)N1c3ccccc3C(=O)N(c3ccccc3F)C21` (stereo not drawn), the inhibition was 17.7% in assay [1]; 10.7% in assay [2]; 53.5% (active) in assay [3]; 48.5% (active) in assay [4]; 54.1% (active) in assay [5]; 16.9% in assay [6].

Turning to `Cc1ncc(CO)c(/C=N/NC(=O)c2cc3c(s2)CCCC3)c1O`, the inhibition was 40.9% in assay [1]; 27.7% in assay [2]; 76.8% (active) in assay [3]; 94.7% (active) in assay [4]; 77.2% (active) in assay [5]; 82.6% (active) in assay [6].

With `CCOc1ccc(-n2c(-c3ccc(Br)cc3)c[n+]3c2CCCCC3)cc1`, the inhibition in assay [1] is 26.1%; in assay [2], 24.1%; in assay [3] it was 22.8%; in assay [4], 104% (active); in assay [5] it was 60.1% (active); in assay [6], 67.5% (active).

As to `CN(CCOc1ccc(Cl)cc1)C(=O)c1cccc(S(=O)(=O)N2CCN(c3ccc(F)cc3)CC2)c1`, the inhibition in assay [1] was 24.4%; in assay [2], 41.2% (active); in assay [3], 24.3%; in assay [4] it was 60.9% (active); in assay [5] it was 63.8% (active); in assay [6], 53.2% (active).

Consider `C[n+]1c2n(c3ccccc31)N=C(c1cc(C(C)(C)C)c(O)c(C(C)(C)C)c1)CS2`, for which the inhibition in assay [1] was 81.1% (active); in assay [2] it was 84.6% (active); in assay [3], 81.7% (active); in assay [4], 106% (active); in assay [5] it was 95% (active); in assay [6], 90% (active).

For `Cc1ccc(C(=O)C[n+]2cc(-c3ccc(C)cc3)n3c2CCCCC3)cc1`, the inhibition in assay [1] is 25.2%; in assay [2], 53.5% (active); in assay [3], 38% (active); in assay [4], 80.2% (active); in assay [5] it was 75.7% (active); in assay [6], 70.4% (active).

Take `CCOc1cc(/C=C2\N=C(SC(C)C(N)=O)N(c3ccc(OC(F)F)cc3)C2=O)ccc1O` (stereo not drawn): the inhibition in assay [1] was 27.6%; in assay [2], 58% (active); in assay [3], 59.3% (active); in assay [4], 65.4% (active); in assay [5] it was 73% (active); in assay [6] it was 73.1% (active).

Consider `CC(=O)c1c(C)[nH]c(C(=O)OCC(=O)Nc2ccc(Cl)cc2[N+](=O)[O-])c1C`, for which the inhibition is 9.25% in assay [1]; 38% (active) in assay [2]; 22% in assay [3]; 59.6% (active) in assay [4]; 62.2% (active) in assay [5]; 54.5% (active) in assay [6].

`CCOC(=O)C1=Nc2ccccc2C1=[N+]=[N-]`: the inhibition in assay [1] was 35.7%; in assay [2], 46% (active); in assay [3], 14.1%; in assay [4], 53.3% (active); in assay [5] it was 45.2% (active); in assay [6] it was 53.2% (active).

Turning to `CN(c1ccccc1)S(=O)(=O)c1cccc(C(=O)OCC(=O)Nc2ccc(C(N)=O)cc2)c1`, the inhibition in assay [1] is 6.76%; in assay [2] it was -5.87%; in assay [3] it was 16.5%; in assay [4], 1.26%; in assay [5], 10%; in assay [6] it was -16.3%.

Turning to `COc1cccc(CNc2nc3cc(-c4cnn(Cc5ccccc5)c4)sc3c(=O)n2C)c1`, the inhibition is 6.76% in assay [1]; 30.1% (active) in assay [2]; 32.4% (active) in assay [3]; 47.3% (active) in assay [4]; 52% (active) in assay [5]; 46.9% (active) in assay [6].

In the case of `Cn1c(CCN2CCN(c3ccccn3)CC2)nc2cc(NC(=O)COc3ccc(Cl)cc3)ccc21`, the inhibition in assay [1] was 18%; in assay [2] it was 33.9% (active); in assay [3], 29.2% (active); in assay [4], 49.8% (active); in assay [5], 51.4% (active); in assay [6], 51.6% (active).

Consider `CC[C@@H](C(=O)[C@@H](C)[C@@H](O)[C@H](C)CCc1ccc(C)c(O)c1C(=O)O)[C@H]1O[C@](CC)([C@H]2CC[C@](O)(CC)[C@H](C)O2)C[C@@H]1C`, for which the inhibition in assay [1] was 26.4%; in assay [2], 58% (active); in assay [3], 60.5% (active); in assay [4], 51.9% (active); in assay [5], 61.2% (active); in assay [6], 60% (active).

Turning to `COc1ccc(C(=O)C2CCCN(Cc3cccn3-c3ccc(Cl)cn3)C2)c(OC)c1` (stereo not drawn), the inhibition in assay [1] is 17.1%; in assay [2], 25.5%; in assay [3] it was 19%; in assay [4], 47.7% (active); in assay [5], 47.4% (active); in assay [6], 41.2% (active).

Values taken from PubChem BioAssay.
